# Pf growth 96h = Primary qHTS for delayed death inhibitors of the malarial parasite plastid, 96 hour incubation. P. falciparum luciferase reporter growth, 96 h. Potency, µM (titrated, usually from 28.7 µM), actives largely listed as inhibitors. 320,000 compounds, 6.9% hits. AID 504834, 2011
#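 Luminescence readout: decreased luciferase signal marks inhibited growth of reporter-expressing P. falciparum in infected red cells (2% hematocrit, 0.05% parasitemia final), exposed to compound two generations (96 h, 37 C, 5% CO2).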
# Pf growth 48h = Primary qHTS for delayed death inhibitors of the malarial parasite plastid, 48 hour incubation; P. falciparum luciferase growth in erythrocytes, 48 h; Potency, µM (highest dose often 28.7 µM), actives largely listed as inhibitors; 310,000 compounds, 5.9% hits; AID 504832, 2011
#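 A one-generation exposure of luciferase-tagged malaria parasites in RPMI 1640/Albumax erythrocyte culture, 37 C and 5% CO2. Inhibition is inferred from decreased luminescence after adding detection reagent.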
# HCV inh = qHTS Assay for Inhibitors of Hepatitis C Virus (HCV). Potency, µM (series often up to 41.8 µM), usual class: inhibitors. Huh7.5.1 HCVcc-Cre infection, luciferase reporter, 44 h. 340,000 compounds, 3.4% hits. AID 651820, 2012
#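 Cells seeded at 1,000/well and cultured 4 h, then compounds added followed by HCVcc-Cre virus (~0.5 moi). After 44 h further culture, luciferase substrate was added, plates held 15 min at room temperature, and luminescence read for 15 sec.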
# NS1 function inh = qHTS Assay for Inhibitors of Influenza NS1 Protein Function; AID 2326, 2010; 270,000 compounds, 0.4% hits; Potency, µM (titrated, usually from 46.1 µM); calls by dose curve; note: actives are rising curves; nearly all actives have a fitted effect of over 50% in size
#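 OD600 was taken as the measure of yeast growth restored by compound in an NS1-expressing S. cerevisiae strain. Cells had been washed out of glucose medium and diluted 1:100 into galactose -URA medium, pH 6.0.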
# Vaccinia mCherry = qHTS for Stage-Specific Inhibitors of Vaccinia Orthopoxvirus: mCherry Reporter Primary qHTS | Vaccinia virus mCherry reporter infection, fluorescence | Potency, µM (series often up to 36.5 µM), usual class: inhibitors | 310,000 compounds, 0.63% hits | AID 720579, 2013; calls by dose curve; tested in A549 cells; note: nearly all actives have a fitted effect of over 35% in size
# VACV Venus inh = qHTS for Stage-Specific Inhibitors of Vaccinia Orthopoxvirus: Venus Reporter Primary qHTS. Vaccinia virus Venus reporter expression, fluorescence. Potency, µM (titrated, usually from 36.5 µM), hits mostly inhibitors. 330,000 compounds, 0.46% hits; calls by dose curve; tested in A549 cells; note: nearly all actives have a fitted effect of over 30% in size
# A number is an active result; - = inactive; ? = inconclusive; . = no result shown; [ ] = dose if it differs, or a comment. Rows were chosen to be rich in hits. Some 11% of all compounds tested hit in one or more screens of this group. Unless noted, calls come from the whole dose curve; as a rule, active = well fitted inhibition curve with a large enough effect; inconclusive = small, poorly fitted or top-dose-only effect, or another doubt; inactive = no such curve, though single readings can be large or run the other way.
SMILES,Pf growth 96h,Pf growth 48h,HCV inh,NS1 function inh,Vaccinia mCherry,VACV Venus inh
CCc1cc2c(NCc3ccco3)ncnc2s1,-,-,16µM,-,-,-
O=C(COc1ccc(Cl)cc1)NCc1nnc(SCC(=O)c2ccccc2)o1,4.1µM,-,?,-,-,-
Cc1cccc(C)c1-n1nnnc1C1c2ccccc2C(=O)N1CCC(C)C (configuration not stated),.,.,.,.,-,-
COc1nc(N2CCCCCC2)nc(N2CCCCCC2)n1,-,-,10µM,-,.,.
CCOc1ccccc1OCC(=O)Nc1ccc(Cl)cc1Cl,-,-,-,-,-,-
Cc1ccc(CC2CC(=O)N(CCc3ccc4c(c3)OCO4)C2=O)cc1 (configuration not stated),-,-,-,-,.,-
N#Cc1c(-c2ccccc2)c(-c2ccccc2)n(Cc2ccco2)c1NC(=O)c1cccs1,-,?,2.82µM,-,-,-
COc1ccc(-c2nc(SCC(=O)NCc3ccco3)c(-c3ccccc3)[nH]2)cc1OC,?,.,?,-,-,-
O=C(NC(NC(=S)Nc1cc(Cl)ccc1Cl)C(Cl)(Cl)Cl)c1ccco1 (configuration not stated),?,?,?,-,-,-
CCCC(c1nnnn1Cc1ccco1)N1CCN(C2CCCC2)CC1 (configuration not stated),11.7µM,-,-,?,-,-
Cc1ccc(OC(=O)c2ccc([N+](=O)[O-])cc2Cl)cn1,?,-,-,-,.,.
COc1ccc(C(=O)Nc2nc3ccccc3[nH]2)cc1OC,-,-,-,-,.,.
Nc1nnc(-c2cn(-c3ccccc3)nc2-c2ccc(Cl)cc2)o1,4.7µM,3.7µM,-,-,-,-
O=C1c2[nH]nc(-c3ccccc3O)c2C(c2cccc(Cl)c2)N1Cc1ccco1 (configuration not stated),.,8.3µM,13µM,.,.,.
COc1ccc(CCNC(=O)Cn2cc(C(F)(F)F)cc(Cl)c2=O)cc1OC,?,6.6µM,-,-,-,-
CCCN(C(=O)COC(=O)CCOc1ccc(C)cc1)c1c(N)n(Cc2ccccc2)c(=O)[nH]c1=O,-,-,-,.,-,-
O=C(Nc1nnc(Cc2ccccc2)s1)C1CCC1,1.65µM,?,-,-,.,.
CCCN(CCC)CCCNC(=O)C(NS(=O)(=O)c1ccc2c(c1)CCC(=O)N2)c1ccccc1 (configuration not stated),?,?,-,.,-,-
CCc1ccc(NC(=O)C[n+]2cc(-c3ccc(C)cc3)n3c2CCC3)cc1,1.5µM,2.9µM,?,-,.,.
CCCCN(C(=O)CSc1nnc(Nc2ccc(C)c(C)c2)s1)c1c(N)n(Cc2ccccc2)c(=O)[nH]c1=O,.,-,10µM,-,?,?
Oc1ccc(/C=N\Nc2cc(N3CCOCC3)nc(N3CCOCC3)n2)c(O)c1,?,?,?,-,?,?
CCOC(=O)C1CCN(S(=O)(=O)c2ccc3[nH]c4c(c3c2)CCCC4)CC1,10.4µM,-,-,-,-,-
Cc1ccc(S(=O)(=O)CC(=O)c2ccc(C(C)(C)C)cc2)cc1,2.62µM,2.33µM,-,-,.,-
CCn1c(SCC(=O)NC2CCCC2)nnc1-c1ccncc1,-,-,-,-,-,-
Cc1ccc(SCc2nc(N)nc(Nc3ccccc3C)n2)cc1C,?,-,13µM,-,-,-
O=C1CC(N2CCC(c3nc4ccccc4[nH]3)CC2)C(=O)N1c1ccccc1F (configuration not stated),-,-,-,-,-,-
O=C(Nc1ccc2nc(-c3cccs3)[nH]c2c1)c1cccs1,.,-,13µM,-,-,-
COc1ccc(/C=C2\Oc3cc(OCC(=O)N4CCC(C(=O)O)CC4)ccc3C2=O)c(OC)c1OC,?,-,?,?,-,-

# Source: PubChem
